TRHR agonist = agonists of human TRH receptor; actives 0.18% (n = 360,000); P34981; activation, % at 2 µM; TRHR cells, calcium flux fluo-8, FDSS agonist mode; note: 0% is about no effect
Target sequence (P34981 whole entry, looked up): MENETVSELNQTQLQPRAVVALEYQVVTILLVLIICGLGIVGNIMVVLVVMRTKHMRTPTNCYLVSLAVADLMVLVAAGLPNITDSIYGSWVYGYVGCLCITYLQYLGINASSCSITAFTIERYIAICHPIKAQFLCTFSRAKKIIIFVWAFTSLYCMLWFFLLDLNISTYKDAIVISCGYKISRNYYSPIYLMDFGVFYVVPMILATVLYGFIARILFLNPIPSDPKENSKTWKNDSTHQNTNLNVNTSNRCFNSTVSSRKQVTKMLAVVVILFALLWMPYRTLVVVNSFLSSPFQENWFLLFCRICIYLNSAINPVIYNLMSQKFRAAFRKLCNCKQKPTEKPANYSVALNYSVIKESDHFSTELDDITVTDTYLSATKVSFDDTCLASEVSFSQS
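Agonist-mode FDSS calcium read (Ex 480/Em 530, 1 s cycles) in 1536-well TRHR cells with fluo-8 dye, after 10-cycle baseline and 23 nL compound addition; TRH at EC20 (10 nM final) added afterwards for the enhancer phase.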
D1 PAM = enhances dopamine response at the human D1 receptor | P21728 | HEK293 TREx D1 cells, calcium flux, dopamine EC20 potentiation | potentiation, % at 10 µM | actives 0.036% (n = 360,000) | AID 504651; in the data active = potentiation above about 30%; note: 0% is about no effect
D1 agonist = human D1 receptor agonism; P21728; HEK293 T-REx D1 cells, calcium flux, agonist mode; activation, % at 2 µM; actives 1% (n = 360,000); AID 504660; note: 0% is about no effect
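Inducible HEK293 T-REx D1 cells, force-coupled to calcium signalling, were plated at 4000 cells/well with tetracycline and held overnight at 30 C. After no-wash calcium dye loading, compound-evoked calcium rise over 180 s flagged agonists.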
TRHR PAM = allosterically enhances the human TRH receptor | P34981 | TRHR cells, fluo-8 calcium fluorescence, EC20 TRH enhancement | enhancement, % at 2 µM | actives 0.66% (n = 360,000) | AID 493056; in the data active = enhancement above about 30%; note: 0% is about no effect
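Enhancer read-out: after compound pinning and an initial kinetic agonist-mode read, an EC20 of TRH (10 nM final) was injected and fluo-8 calcium signal (Ex 480/Em 530) followed at 1 s/cycle for 100 cycles in TRHR-expressing cells.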
D1 antag = antagonists of human D1 dopamine receptor. activity change, negative = inhibition, % at 10 µM. HEK293 TREx D1 cells, calcium flux, dopamine EC80; stronger effect = lower value. AID 504652. P21728. actives 3.2% (n = 360,000); in the data active = activity change below about -30%; note: % is set by controls: 0 for no effect and ±100 for the full control effect
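Using tetracycline-induced force-coupled D1 Hek293 cells and a calcium dye, signals were followed for 180 s after compound, then for 180 s after EC80 dopamine, to detect inhibitors.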
* marks the source's active call; other numbers are inactive results; . = not tested or not shown; ! = not active in a repeat. Rows were chosen to be rich in hits. Some 4.7% of all compounds tested hit in one or more screens of this group. Cut-off read from the data, not from the text of the source, unless noted: active = activation above about 30%; inactive = the rest.

SMILES	TRHR agonist	D1 PAM	D1 agonist	TRHR PAM	D1 antag
COc1ccc(C2C3C(=O)N(N(C)c4ncc(C(F)(F)F)cc4Cl)C(=O)C3ON2C)cc1 (stereo not given)	0	-2	5	2	-31*
CC(=O)c1cc2c(cc1N/C(=N/S(=O)(=O)c1ccc(F)cc1)c1ccccc1)OCO2	1	0	0	12	3
COc1ccc(CCNC(=O)c2ccc(Cn3c(=O)[nH]c4cc(OC)c(OC)cc4c3=O)cc2)cc1OC	0	0	1	-5	-35*
O=C1C2C3C=CC(CC3)C2C(=O)N1c1cccc(Br)c1 (stereo not given)	-1	-5	4	6	-37*
O=C(NCCc1ccccc1)C(=O)Nc1nccs1	1	-6	33*	-2	-2
COc1ccccc1N1CCN(C(c2cccs2)c2nnnn2C2CCCC2)CC1 (stereo not given)	-1	-5	1	-4	-35*
COc1cccc(/C=N/NC(=O)c2ccc(-c3ccccc3)cc2)c1O	3	1	4	9	-6
N/C(=N\N=C/c1ccc(Br)cc1)N/N=C\c1ccc(Br)cc1	0	-2	1	4	10
Cc1ccc(NC(=O)COc2ccc(-c3nn(C)c(=O)c4ccccc34)cc2)c(C)c1	-1	-2	4	3	-9
Cc1cccc(NC(=O)Cc2csc(COc3cccc(C)c3)n2)c1	-1	0	0	-16	1
COc1ccc(CNC(=O)CN(C)S(=O)(=O)c2ccc3[nH]c4c(c3c2)CCCC4)cc1	1	0	-1	47*	-4
CCOC(=O)C1=C(C)NC(C)=C(C(=O)OCC)C1C(=O)OCC(N)=O	0	-6	-3	-1	1
O=C(NC1CCCCC1)c1cc(C2CC2)nn1-c1ccccc1	-1	-4	4	-1	-13
CCn1cc(S(=O)(=O)c2cc(C)cc(C)c2)c(=O)c2cc(F)c(N3CCCC3)cc21	0	1	6	12	33
Cc1ccc(C(=O)Nc2cc(-c3cn4cccnc4n3)ccc2C)cc1C	0	-4	-1	-4	-2
CC(C)(C)CN1CCN(Cc2cc3ccccc3[nH]2)CC1CCO (stereo not given)	0	-7	3	2	17
CN(C)c1ccc(/C=C/C(=O)c2ccccc2O)cc1	13	-1	35*	-6	-25
CCOC(=O)C1CCCN(c2cc(C)nc3c(-c4ccccc4OC)c(C)nn23)C1 (stereo not given)	-1	-5	0	8	16
CC(C)(C)OC(=O)N1CCC(c2c(C(=O)Nc3cccc(C(F)(F)F)c3)cnn2-c2ccc(F)cc2F)CC1	1	-4	4	14	-25
O=C(NCC(c1ccco1)N1CCCCC1)c1ccc(NS(=O)(=O)c2ccc(F)cc2)cc1 (stereo not given)	-1	-5	4	7	-3
Fc1ccccc1CNC(=S)Nc1cccc(C(F)(F)F)c1	2	-19	25	-5	-44*
CCc1cc(=O)oc2c(C)c3c(cc12)CN(CCc1ccccc1OC)CO3	20	2	14	1	5
CCCCN(C)CCCNC(=O)Cn1nc(CC)n2c(cc3sc(C)cc32)c1=O	0	-8	0	2	-27
COC(=O)c1c(C)[nH]c(C(=O)C(C)OC(=O)C2CC(=O)N(CCc3ccccc3)C2)c1C (stereo not given)	0	-18	3	3	-33*
COc1cc2c3nnc(-c4ccccc4)c-3cn(Cc3ccccc3F)c2cc1OC	2	-16	0	-4	-28
SMILES	TRHR agonist	D1 PAM	D1 agonist	TRHR PAM	D1 antag
CCOc1cc(/C=N/NC(=O)C(=O)NCc2cccnc2)ccc1O	0	-3	-1	-1	-35*
Oc1ccc(-c2nc3ccccc3s2)c(O)c1	0	-2	1	2	-37*
CC(C)c1ccc(NC(=O)Cn2cc(S(=O)(=O)Cc3ccccc3Cl)c3ccccc32)cc1	1	5	4	7	10
CCOc1ccc(CCNC(=O)c2cn(C)c3ccc(S(=O)(=O)N4CCCCCC4)cc3c2=O)cc1OCC	0	1	0	-5	6
COc1cc(C=C(C(C)=O)C(C)=O)ccc1O	1	-3	2	-5	4
Cc1ccc(C)c(N2CCN(C(=O)c3ccc4c(=O)n(CCc5ccccc5)c(=O)[nH]c4c3)CC2)c1	0	4	-1	-1	-30*
COCCNC(=O)c1ccc(CN2CCC(Cc3ccccc3)CC2)cc1	1	-9	3	7	-31*
N#Cc1cccc(S(=O)(=O)N2CCN(S(=O)(=O)c3ccc4c(c3)OCCO4)CC2)c1	0	-5	4	-6	0

Compound activity from PubChem BioAssay.
